Assay results taken from the supplement of paper PMC7156485.
Unmarked numbers belong to inactive results.

These compounds were tested on TDF (assay: H1.0 immunofluorescence intensity relative to DMSO (% of DMSO); higher = stronger H1.0 induction, active = 120 or more). Details: concentration: 10 µM; 24 h.
Procedure, shortened: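 In 384-well plates holding 800 HCC1569 or TDF cells per well in RPMI with 10% FBS, compounds were tested at 10 µM for 24 h at 37 °C in triplicate. Fixation used 3.7% formaldehyde. Staining used a rabbit anti-H1.0 antibody with an AlexaFluor 647 secondary, plus DAPI. Each value, H1.0 nuclear intensity or cell number, is a median of replicates shown as percent of the plate control, and HCC1569 values were smoothed for positional effects.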
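Also: TDF is a line of transformed human dermal fibroblasts of mesenchymal origin.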

Structure (SMILES) | H1.0 immunofluorescence intensity
CCN(CC)CCNC(=O)c1ccc(N)cc1.Cl [Procainamide hydrochloride] | 88.6
CC1CC2C3CCC4=CC(=O)C=CC4(C)C3(F)C(O)CC2(C)C1(O)C(=O)CO (stereo not given) [Dexamethasone] | 81.6
O=C(O)c1ccc2ccccc2c1O.OCc1cc(C(O)CNCCCCCCOCCCCc2ccccc2)ccc1O (stereo not given) [Salmeterol xinafoate] | 97.5
N#Cc1cccc(-c2c[nH]c3ncnc(N4CCOCC4)c23)c1 [3-(4-morpholino-7H-pyrrolo[2,3-d]pyrimidin-5-yl)benzonitrile] | 86.3
CC(O)C(CO)NC(=O)C1CSSCC(NC(=O)C(N)Cc2ccccc2)C(=O)NC(Cc2ccccc2)C(=O)NC(Cc2c[nH]c3ccccc23)C(=O)NC(CCCCN)C(=O)NC(C(C)O)C(=O)N1 (stereo not given) [Octreotide] | 103
CC(=O)NCCc1c[nH]c2ccc(O)cc12 [N-Acetyl-5-hydroxytryptamine] | 93.3
CCCCCCCCC=CCCCCCCCC(=O)NCCc1ccc(O)c(O)c1 [Oleoyl dopamine] | 103
CN1C2CCC1CC(OC(c1ccccc1)c1ccccc1)C2.CS(=O)(=O)O (stereo not given) [Benztropine mesylate] | 97.6
CCCCCCCCCCCCCCC(O)C(O)C(N)CO (stereo not given) [Phytosphingosine] | 124 (active)
Cl.Cl.OCCN1CCN(CCCN2c3ccccc3Sc3ccc(C(F)(F)F)cc32)CC1 [Fluphenazine dihydrochloride] | 118
CCCC(=O)Oc1ccc2[nH]c(C(=O)c3cc4ccccc4[nH]3)cc2c1 [PDGF Receptor Tyrosine Kinase Inhibitor II] | 87.9
CN1CCN2c3ccccc3Cc3ccccc3C2C1.Cl (stereo not given) [Mianserin hydrochloride] | 95.5
CC(=O)OC(C)C[N+](C)(C)C.[Cl-] (stereo not drawn) [Acetyl-beta-methylcholine chloride] | 96.2
CCCCCCCCCCCCCC(=O)NC(C)C(O)c1ccccc1 [D-erythro MAPP] | 100
CC(C)CC(NC(=O)C(Cc1ccccc1)NC(=O)c1cnccn1)B(O)O (stereo not given) [Bortezomib] | 144 (active)
OB1OCc2cc(F)ccc21 [5-fluoro-2,1-benzoxaborol-1(3H)-ol] | 95.6
CON=C(C(=O)NC1C(=O)N2C(C(=O)[O-])=C(C[N+]3(C)CCCC3)CSC12)c1csc(N)n1 (stereo not given) [Cefepime] | 91.1
Cc1[nH]c2ccccc2c1CC(=O)N[C@@H](Cc1ccccc1)C(=O)N(C)c1ccccc1 | 88.8
COc1cc2oc(=O)ccc2cc1O [Isoscopoletine] | 102
CC(O)C(=O)C1=Nc2c([nH]c(N)nc2=O)NC1 (stereo not given) [Sepiapterin] | 97.4

Structure (SMILES) | H1.0 immunofluorescence intensity
CNC(=O)c1cc(Oc2ccc(NC(=O)Nc3ccc(Cl)c(C(F)(F)F)c3)cc2)ccn1 [Sorafenib] | 108
CCc1nn(CCCN2CCN(c3cccc(Cl)c3)CC2)c(=O)n1CCOc1ccccc1 [Nefazodone] | 95.5
NC(=O)C(=O)[O-].[Na+] [Sodium Oxamate] | 94
COc1cccc2c1C(=O)c1c(O)c3c(c(O)c1C2=O)CC(O)(C(=O)CO)CC3OC1CC(N)C(O)C(C)O1.Cl (stereo not given) [Doxorubicin.HCl] | 132 (active)
O=C([O-])CCCc1ccccc1.[Na+] [Sodium Phenylbutyrate] | 96.4
CCCCCCCCC=CCCCCCCCC(=O)OCC(CO)OC(C)=O (stereo not given) [1-Oleoyl-2-acetyl-glycerol] | 89.4
O=C1CSc2ccccc2N1Cc1cccc(C(F)(F)F)c1 [4-[3-(trifluoromethyl)benzyl]-2H-1,4-benzothiazin-3(4H)-one] | 96.3
Cl.N=c1ccn2c(n1)OC1C(O)C(CO)OC12 (stereo not given) [Ancitabine hydrochloride] | 109
COc1cc2nccc(Oc3ccc(NC(=O)Nc4cc(C)on4)c(Cl)c3)c2cc1OC.O [VEGFR Tyrosine Kinase Inhibitor IV] | 94
C=C1CCC2OC2(C)CCC2C1CC2(C)C (stereo not given) [Caryophylline] | 105
CCCC(CCC)C(=O)[O-].[Na+] [Valproic acid sodium] | 95
COc1ccccc1N1CCN(CCN2C(=O)CC3(CCCC3)CC2=O)CC1.Cl.Cl [BMY 7378 dihydrochloride] | 90.3
O=C1c2c(O)cc(O)cc2OC(c2ccc(O)c(O)c2)C1O (racemic) | 87.5
COc1cccc(C(=O)NCCN2CCN(c3ccc(Cl)cc3)CC2)c1 | 94.5
C[n+]1cccc(C(=O)O)c1.[Cl-] | 101
COc1ccc(Cl)cc1C(=O)NCCc1ccc(S(=O)(=O)NC(=O)NC2CCCCC2)cc1 [Glibenclamide] | 93.9
Cc1cccc(C)c1OCC(C)N.Cl (stereo not given) [Mexiletene hydrochloride] | 87.8
Cc1ccc(NC2=CC(=O)c3sc(C)nc3C2=O)cc1 [Cdk4 Inhibitor III] | 132 (active)
COc1ccc2nc(S(=O)Cc3ncc(C)c(OC)c3C)[nH]c2c1 (stereo not given) [Omeprazole] | 95.5
NC1CONC1=O [L-Cycloserine] | 94.5
